Measured values published in PubChem BioAssay (Tox21).
Results filed as inconclusive are left out. Active and inactive are the calls of the source. Calls come from the whole dose curve; as a rule, active = well fitted curve in the direction sought with a large enough effect in the repeat runs; inconclusive = weak or mixed curves; inactive = no such curve, though single readings can be large; an effect the other way counts as inactive or inconclusive.

Legend:
[1] = qHTS RealTime-Glo MT Cell Viability Assay in HepG2 cells - 40 hour (AID 1224870); note: nearly all actives have a fitted effect of over 50% in size; note: potency is the fitted concentration of half-maximal effect
In short: (§1)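 HepG2 cells mixed with RealTime-Glo MT reagents (NanoLuc plus cell-permeant prosubstrate) were seeded at 600 cells/well, incubated 5 h at 37 C/5% CO2, then pinned with compounds in DMSO; nonlytic luminescence tracked viability during 40 h treatment.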

[2] = A CellTox Green Cytotoxicity Assay to monitor cytotoxicity in HEK293 cells - 40 hour (AID 1224871); note: nearly all actives have a fitted effect of over 45% in size; note: potency is the fitted concentration of half-maximal effect
In short: (§2)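 Cells (HEK293, 600/well) and dye reagent are dispensed together. After 5 h at 37 C, 23 nL compound is pinned in. Plates stay at 37 C for 40 h with fluorescence read at 0h, 8h, 16h, 24h, 32h and 40h.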

[3] = qHTS RealTime-Glo MT Cell Viability Assay in HEK293 cells - 16 hour (AID 1224872); note: nearly all actives have a fitted effect of over 50% in size; note: potency is the fitted concentration of half-maximal effect
In short: (§3)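 Nonlytic real-time viability readout: viable cells convert prosubstrate to NanoLuc substrate, giving luminescence proportional to live cell number. HEK293, 600 cells/well, compound added after 5 h, continuous culture at 37 C.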

[4] = qHTS RealTime-Glo MT Cell Viability Assay in HepG2 cells - 8 hour (AID 1224873); note: nearly all actives have a fitted effect of over 55% in size; note: potency is the fitted concentration of half-maximal effect
In short: as §1

[5] = A CellTox Green Cytotoxicity Assay to monitor cytotoxicity in HEK293 cells - 24 hour (AID 1224875); note: nearly all actives have a fitted effect of over 45% in size; note: potency is the fitted concentration of half-maximal effect
In short: as §2

[6] = A CellTox Green Cytotoxicity Assay to monitor cytotoxicity in HepG2 cells - 16 hour (AID 1224876); note: nearly all actives have a fitted effect of over 45% in size; note: potency is the fitted concentration of half-maximal effect
In short: (§4)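 Cells and non-lytic dye reagent are dispensed together (600 HepG2 cells/well) and incubated 5 h before DMSO compound transfer. Kinetic fluorescence is then recorded in the same wells during 40 h at 37 C.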

[7] = qHTS RealTime-Glo MT Cell Viability Assay in HepG2 cells - 32 hour (AID 1224877); note: nearly all actives have a fitted effect of over 55% in size; note: potency is the fitted concentration of half-maximal effect
In short: (§5)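 Luminescence read-out: viable HepG2 cells reduce a prosubstrate to a NanoLuc substrate, giving a signal proportional to live cell number. Reads taken at 0, 8, 16, 24, 32 and 40 h of compound exposure at 37 C.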

[8] = A CellTox Green Cytotoxicity Assay to monitor cytotoxicity in HepG2 cells - 24 hour (AID 1224878); note: nearly all actives have a fitted effect of over 45% in size; note: potency is the fitted concentration of half-maximal effect
In short: as §4

[9] = A CellTox Green Cytotoxicity Assay to monitor cytotoxicity in HepG2 cells - 40 hour (AID 1224879); note: nearly all actives have a fitted effect of over 40% in size; note: potency is the fitted concentration of half-maximal effect
In short: as §4

[10] = qHTS RealTime-Glo MT Cell Viability Assay in HEK293 cells - 0 hour (AID 1224880); note: nearly all actives have a fitted effect of over 45% in size; note: potency is the fitted concentration of half-maximal effect
In short: (§6)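 Real-time viability in HEK293: signal arises when living cells convert a prosubstrate for NanoLuc in the medium, so luminescence tracks viable cell number. Compound (23 nL, DMSO) added 5 h post-seeding; kinetic reads at 0–40 h, 37 C.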

[11] = A CellTox Green Cytotoxicity Assay to monitor cytotoxicity in HEK293 cells - 32 hour (AID 1224881); note: nearly all actives have a fitted effect of over 40% in size; note: potency is the fitted concentration of half-maximal effect
In short: as §2

[12] = A CellTox Green Cytotoxicity Assay to monitor cytotoxicity in HepG2 cells - 0 hour (AID 1224882); note: nearly all actives have a fitted effect of over 35% in size
In short: as §4

[13] = A CellTox Green Cytotoxicity Assay to monitor cytotoxicity in HepG2 cells - 32 hour (AID 1224883); note: nearly all actives have a fitted effect of over 50% in size; note: potency is the fitted concentration of half-maximal effect
In short: as §4

[14] = A CellTox Green Cytotoxicity Assay to monitor cytotoxicity in HEK293 cells - 8 hour (AID 1224884); note: nearly all actives have a fitted effect of over 35% in size; note: potency is the fitted concentration of half-maximal effect
In short: as §2

[15] = qHTS RealTime-Glo MT Cell Viability Assay in HEK293 cells - 24 hour (AID 1224886); note: nearly all actives have a fitted effect of over 50% in size; note: potency is the fitted concentration of half-maximal effect
In short: as §3

[16] = qHTS RealTime-Glo MT Cell Viability Assay in HEK293 cells - 8 hour (AID 1224887); note: nearly all actives have a fitted effect of over 50% in size; note: potency is the fitted concentration of half-maximal effect
In short: as §6

[17] = A CellTox Green Cytotoxicity Assay to monitor cytotoxicity in HEK293 cells - 16 hour (AID 1224888); note: nearly all actives have a fitted effect of over 35% in size; note: potency is the fitted concentration of half-maximal effect
In short: as §2

[18] = qHTS RealTime-Glo MT Cell Viability Assay in HepG2 cells - 0 hour (AID 1224889); note: nearly all actives have a fitted effect of over 50% in size; note: potency is the fitted concentration of half-maximal effect
In short: as §5

[19] = qHTS RealTime-Glo MT Cell Viability Assay in HepG2 cells - 16 hour (AID 1224885); note: nearly all actives have a fitted effect of over 50% in size; note: potency is the fitted concentration of half-maximal effect
In short: as §5

[20] = qHTS RealTime-Glo MT Cell Viability Assay in HEK293 cells - 40 hour (AID 1224874); conditions: RealTime-Glo luminescence; max response: stronger effect = lower value; note: nearly all actives have a fitted effect of over 50% in size; note: potency is the fitted concentration of half-maximal effect
In short: as §6
% is set by controls: 0 for no effect and ±100 for the full control effect.

O=C(CCc1ccc(O)cc1)c1c(O)cc(O)cc1O
inactive: Potency [1] | Potency [2] | Potency [4] | Potency [5] | Potency [6] | Potency [7] | Potency [8] | Potency [9] | Potency [11] | Potency [12] | Potency [13] | Potency [14] | Potency [17]
active: Potency [3] 25.1 µM | Potency [10] 39.8 µM | Potency [15] 39.8 µM | Potency [16] 25.1 µM

CS(=O)(=O)c1ccc(-c2cn3ccccc3n2)cc1
inactive: Potency [1] | Potency [2] | Potency [3] | Potency [5] | Potency [6] | Potency [7] | Potency [10] | Potency [11] | Potency [12] | Potency [18]

O=[N+]([O-])c1cc(C2CCCCC2)c(O)c([N+](=O)[O-])c1
inactive: Potency [2] | Potency [5] | Potency [11] | Potency [14] | Potency [17]
active: Potency [1] 48.9 µM | Potency [3] 27.5 µM | Potency [15] 13.8 µM | Potency [18] 38.8 µM

CCCCC(CC)CN (stereo not given)
inactive: Potency [1] | Potency [2] | Potency [3] | Potency [4] | Potency [5] | Potency [7] | Potency [8] | Potency [9] | Potency [10] | Potency [11] | Potency [12] | Potency [13] | Potency [19] | Potency [16] | Potency [18]

CC(C)(c1ccccc1)c1ccccc1
inactive: Potency [1] | Potency [4] | max response [20] -9.58% | Potency [6] | Potency [7] | Potency [8] | Potency [9] | Potency [10] | Potency [12] | Potency [13] | Potency [19] | Potency [15] | Potency [18]
active: Potency [2] 51.1 µM | Potency [5] 51.1 µM | Potency [11] 51.1 µM

OC[C@H]1O[C@@H](n2cnc3c(=S)nc[nH]c32)[C@H](O)[C@@H]1O
inactive: Potency [1] | Potency [2] | Potency [3] | Potency [4] | Potency [5] | Potency [6] | Potency [7] | Potency [8] | Potency [9] | Potency [10] | Potency [11] | Potency [12] | Potency [13] | Potency [14] | Potency [16] | Potency [17] | Potency [18]

CC(C)COCC(CN(Cc1ccccc1)c1ccccc1)N1CCCC1 (stereo not given)
active: Potency [1] 23.9 µM | Potency [2] 21.3 µM | Potency [3] 8.49 µM | Potency [4] 23.9 µM | Potency [5] 23.9 µM | Potency [6] 21.3 µM | Potency [7] 21.3 µM | Potency [8] 23.9 µM | Potency [9] 19 µM | Potency [11] 23.9 µM | Potency [13] 21.3 µM | Potency [14] 21.3 µM | Potency [19] 21.3 µM | Potency [15] 15.1 µM | Potency [16] 15.1 µM | Potency [17] 23.9 µM
inactive: Potency [12] | Potency [18]

N#CCc1ccc(Cl)cc1Cl
inactive: Potency [1] | Potency [2] | Potency [3] | Potency [4] | Potency [5] | Potency [6] | Potency [7] | Potency [9] | Potency [10] | Potency [11] | Potency [12] | Potency [13] | Potency [19] | Potency [15] | Potency [16] | Potency [18]

CC(O)c1ccccc1 (stereo not given)
inactive: Potency [1] | Potency [2] | Potency [3] | Potency [4] | Potency [5] | Potency [6] | Potency [8] | Potency [9] | Potency [10] | Potency [11] | Potency [13] | Potency [14] | Potency [19] | Potency [16] | Potency [17] | Potency [18]

CCCC(=O)C(=O)O
inactive: Potency [1] | Potency [2] | Potency [3] | Potency [4] | Potency [5] | Potency [6] | Potency [7] | Potency [9] | Potency [10] | Potency [11] | Potency [12] | Potency [13] | Potency [14] | Potency [19] | Potency [16] | Potency [17] | Potency [18]

CN1C(=O)OC(C)(C)C1=O
inactive: Potency [1] | Potency [2] | Potency [3] | Potency [4] | Potency [5] | Potency [6] | Potency [7] | Potency [8] | Potency [9] | Potency [10] | Potency [11] | Potency [13] | Potency [14] | Potency [19] | Potency [15] | Potency [16] | Potency [17] | Potency [18]

CCC(C)COC(=O)CC(C)C (stereo not given)
active: Potency [9] 49 µM | Potency [13] 54.9 µM
inactive: Potency [1] | Potency [2] | Potency [3] | Potency [4] | Potency [5] | Potency [7] | Potency [10] | Potency [11] | Potency [12] | Potency [19] | Potency [15] | Potency [16] | Potency [17] | Potency [18]

CCCCCCCCCI
active: Potency [1] 25 µM | Potency [7] 35.3 µM
inactive: Potency [2] | Potency [3] | Potency [4] | Potency [5] | Potency [9] | Potency [10] | Potency [11] | Potency [13] | Potency [14] | Potency [15] | Potency [16] | Potency [17] | Potency [18]

CC1CC(C)C(=O)C1=O (stereo not given)
active: Potency [20] 13.8 µM | Potency [15] 13.8 µM
inactive: Potency [1] | Potency [2] | Potency [4] | Potency [5] | Potency [6] | Potency [7] | Potency [8] | Potency [9] | Potency [10] | Potency [11] | Potency [12] | Potency [13] | Potency [14] | Potency [16] | Potency [17] | Potency [18]

CCC1NC(=O)c2cc(S(N)(=O)=O)c(Cl)cc2N1 (stereo not given)
inactive: Potency [1] | Potency [2] | Potency [3] | Potency [4] | Potency [5] | Potency [7] | Potency [8] | Potency [9] | Potency [10] | Potency [11] | Potency [12] | Potency [13] | Potency [19] | Potency [15] | Potency [16] | Potency [17] | Potency [18]
